Inconclusive results are not listed. The source made the active and inactive calls. The calls were made as follows, unless noted: active = hit-call score of the fitted dose curve at least 0.9, where 1 is the maximum; inconclusive = response in the unintended direction; inactive = score below 0.9.
Read-out: organic anion transporter (SLCO1B1), SLCO1B1 (gene 10599)
Experiment: CLD_SLCO1B1_48hr: CellzDirect (CLD) Gene Expression Assay for organic anion transporter (SLCO1B1) at 48 hours (AID 2283707)
How it was run: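 Primary human hepatocytes from two donor preparations dosed daily for two days with multiple concentrations, 0.2% DMSO vehicle. SLCO1B1 mRNA at 48 h by quantitative nuclease protection assay, chemiluminescence; gain-of-signal fitted versus DMSO.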
In the case of `COP(=S)(OC)Oc1ccc([N+](=O)[O-])cc1`, the outcome is reported as “inactive”.
In the case of `Oc1ccc(Cl)cc1Cc1ccccc1`, the outcome is reported as “inactive”.
In the case of `COC(=O)c1ccccc1CS(=O)(=O)NC(=O)Nc1nc(OC)cc(OC)n1`, the outcome is reported as “inactive”.
In the case of `CCc1ccc(C(=O)NN(C(=O)c2cc(C)cc(C)c2)C(C)(C)C)cc1`, the outcome is reported as “inactive”.
In the case of `CCOc1nc(NC)nc(NC(=O)NS(=O)(=O)c2ccccc2C(=O)OC)n1`, the outcome is reported as “inactive”.
In the case of `COc1cc(OC)nc(NC(=O)NS(=O)(=O)c2cc(NC=O)ccc2C(=O)N(C)C)n1`, the outcome is reported as “inactive”.

Read-out: alkyl and aryl transferase (GSTA2), GSTA2 (gene 2939)
Experiment: CLD_GSTA2_48hr: CellzDirect (CLD) Gene Expression Assay for alkyl and aryl transferase (GSTA2) at 48 hours (AID 2283708);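 also: active means mRNA induction above DMSO vehicle baseline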
How it was run: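 Primary human hepatocytes dosed daily for two days (0.2% DMSO vehicle), harvested at 48 h. GSTA2 mRNA induction measured by quantitative nuclease protection assay with chemiluminescent imaging, fitted for gain of signal relative to DMSO.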
With `CCC(C)Nc1c([N+](=O)[O-])cc(C(C)(C)C)cc1[N+](=O)[O-]` (stereo not given) the AC50 was 4.11 µM (active).
In the case of `CN1CSC(=S)N(C)C1`, the outcome is reported as “inactive”.
In the case of `Cc1[nH]c(=O)n(C(C)(C)C)c(=O)c1Cl`, the outcome is reported as “inactive”.
With `C[C@H]1[C@H](c2ccc(Cl)cc2)SC(=O)N1C(=O)NC1CCCCC1` the AC50 was 34.4 µM (active).
For `CCCN(CCOc1c(Cl)cc(Cl)cc1Cl)C(=O)n1ccnc1`, the outcome was “inactive”.
In the case of `CCOC1Oc2ccc(OS(C)(=O)=O)cc2C1(C)C` (stereo not given), the outcome is reported as “inactive”.
In the case of `O=C(Nc1ccccc1)Nc1cnns1`, the outcome is reported as “inactive”.
In the case of `CCC(C)(C)C(=O)OC1=C(c2ccc(Cl)cc2Cl)C(=O)OC12CCCCC2`, the outcome is reported as “inactive”.
For `C#CCN1C(=O)COc2cc(F)c(N3C(=O)C4=C(CCCC4)C3=O)cc21`, the outcome was “inactive”.
With `Clc1ccccc1-c1nnc(-c2ccccc2Cl)nn1` the outcome was “inactive”.
In the case of `Oc1ccc(Cl)cc1Cc1ccccc1`, the outcome is reported as “inactive”.
For `ClC1C(Cl)C(Cl)C(Cl)C(Cl)C1Cl` (stereo not given), the outcome was “inactive”.
With `COC(=O)c1ccccc1CS(=O)(=O)NC(=O)Nc1nc(OC)cc(OC)n1` the outcome was “inactive”.
In the case of `[2H]C1([2H])[n+]2ccccc2-c2cccc[n+]2C1([2H])[2H]`, the outcome is reported as “inactive”.
For `CCOc1nc(NC)nc(NC(=O)NS(=O)(=O)c2ccccc2C(=O)OC)n1`, the outcome was “inactive”.
For `OCCOc1ccccc1`, the outcome was “inactive”.
With `COC(=O)c1ccccc1S(=O)(=O)NC(=O)N(C)c1nc(C)nc(OC)n1` the outcome was “inactive”.
With `CC(C)(C)C(O)C(Oc1ccc(Cl)cc1)n1cncn1` (stereo not given) the outcome was “inactive”.
In the case of `COc1cc(OC)nc(NC(=O)NS(=O)(=O)c2cc(NC=O)ccc2C(=O)N(C)C)n1`, the outcome is reported as “inactive”.
In the case of `CC1(C)C(C=C(Cl)Cl)C1C(=O)OC(C#N)c1ccc(F)c(Oc2ccccc2)c1` (stereo not given), the outcome is reported as “inactive”.
With `CC(C)(C)C(O)/C(=C\c1ccc(Cl)cc1Cl)n1cncn1` (stereo not given) the outcome was “inactive”.
In the case of `CCCN(CCC)c1c([N+](=O)[O-])cc(C(F)(F)F)cc1[N+](=O)[O-]`, the outcome is reported as “inactive”.

Read-out: glucuronosyltransferase (UGT1A1), UGT1A1 (gene 54658)
Experiment: CLD_UGT1A1_48hr: CellzDirect (CLD) Gene Expression Assay for glucuronosyltransferase (UGT1A1) at 48 hours (AID 2283709);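 also: actives increase expression relative to DMSO so potency refers to induction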
How it was run: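 Human primary hepatocytes dosed daily for two days (0.2% DMSO vehicle), harvested at 48 h. UGT1A1 mRNA induction measured by quantitative nuclease protection assay with chemiluminescence; gain of signal versus DMSO; cytotoxicity flagged from morphology.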
With `CN1CSC(=S)N(C)C1` the outcome was “inactive”.
In the case of `CCOc1nc(NC)nc(NC(=O)NS(=O)(=O)c2ccccc2C(=O)OC)n1`, the outcome is reported as “inactive”.
For `CC(C)(C)C(O)C(Oc1ccc(Cl)cc1)n1cncn1` (stereo not given), the AC50 was 2.43 µM (active).

Read-out: HMG-CoA synthase (HMGCS2), HMGCS2 (gene 3158)
Experiment: CLD_HMGCS2_48hr: CellzDirect (CLD) Gene Expression Assay for HMG-CoA synthase (HMGCS2) at 48 hours (AID 2283711)
How it was run: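 Primary human hepatocytes from two donors dosed daily for two days, 0.2% DMSO vehicle. HMGCS2 mRNA measured 48 h after dosing by quantitative nuclease protection assay with chemiluminescent read-out; induction fitted relative to DMSO, cytotoxicity flagged by microscopy.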
With `Clc1ccccc1-c1nnc(-c2ccccc2Cl)nn1` the outcome was “inactive”.
With `Oc1ccc(Cl)cc1Cc1ccccc1` the outcome was “inactive”.
With `CC(C)(C)C(O)C(Oc1ccc(Cl)cc1)n1cncn1` (stereo not given) the outcome was “inactive”.
With `CC1(C)C(C=C(Cl)Cl)C1C(=O)OC(C#N)c1ccc(F)c(Oc2ccccc2)c1` (stereo not given) the outcome was “inactive”.

System: not listed separately
Experiment: STM_H9_OrnithineISnorm_perc: Stemina devTOX quickPredict H9 human embryonic stem cell (hESC)-based Assay for Ornithine (ORN) Metabolite Biomarker, Normalized (AID 2283712; active = hit-call score of the fitted dose curve at least 0.9, where 1 is the maximum; inactive = score below 0.9;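 also: ornithine released into spent medium during last day measured by mass spectrometry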)
How it was run: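 Undifferentiated H9 hESCs exposed 72 h with daily media and compound renewal; final 24-h conditioned medium analysed by UPLC-HRMS. Ornithine peak area normalised to spiked C13 standard and to median 0.1% DMSO control; viability by CellTiter-Fluor.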
With `CCC(C)Nc1c([N+](=O)[O-])cc(C(C)(C)C)cc1[N+](=O)[O-]` (stereo not given) the outcome was “inactive”.
With `Cc1[nH]c(=O)n(C(C)(C)C)c(=O)c1Cl` the outcome was “inactive”.
For `CCOC1Oc2ccc(OS(C)(=O)=O)cc2C1(C)C` (stereo not given), the AC50 was 86.3 µM (active).
In the case of `O=C(Nc1ccccc1)Nc1cnns1`, the outcome is reported as “inactive”.
In the case of `C#CCN1C(=O)COc2cc(F)c(N3C(=O)C4=C(CCCC4)C3=O)cc21`, the AC50 is reported as 84.1 µM (active).
For `Oc1ccc(Cl)cc1Cc1ccccc1`, the outcome was “inactive”.
For `O=S1OCC2C(CO1)C1(Cl)C(Cl)=C(Cl)C2(Cl)C1(Cl)Cl` (stereo not given), the AC50 was 36.1 µM (active).
For `CC(C)(C)C(O)C(Oc1ccc(Cl)cc1)n1cncn1` (stereo not given), the outcome was “inactive”.
With `CC1(C)C(C=C(Cl)Cl)C1C(=O)OC(C#N)c1ccc(F)c(Oc2ccccc2)c1` (stereo not given) the outcome was “inactive”.
With `CC(C)(C)C(O)/C(=C\c1ccc(Cl)cc1Cl)n1cncn1` (stereo not given) the AC50 was 69.4 µM (active).

System: not listed separately
Experiment: STM_H9_CystineISnorm_perc: Stemina devTOX quickPredict H9 human embryonic stem cell (hESC)-based Assay for Cystine (CYSS) Metabolite Biomarker, Normalized (AID 2283713; active = hit-call score of the fitted dose curve at least 0.9, where 1 is the maximum; inactive = score below 0.9)
How it was run: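 Undifferentiated H9 hESCs exposed 72 h, compound and media replaced every 24 h; final 24-h media analysed by UPLC-HRMS. Cystine normalized to C13 spike-in standard and median 0.1% DMSO control.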
For `CCC(C)Nc1c([N+](=O)[O-])cc(C(C)(C)C)cc1[N+](=O)[O-]` (stereo not given), the outcome was “inactive”.
With `Cc1[nH]c(=O)n(C(C)(C)C)c(=O)c1Cl` the outcome was “inactive”.
For `CCOC1Oc2ccc(OS(C)(=O)=O)cc2C1(C)C` (stereo not given), the AC50 was 83 µM (active).
In the case of `O=C(Nc1ccccc1)Nc1cnns1`, the AC50 is reported as 58.7 µM (active).
For `C#CCN1C(=O)COc2cc(F)c(N3C(=O)C4=C(CCCC4)C3=O)cc21`, the AC50 was 79.6 µM (active).
For `Oc1ccc(Cl)cc1Cc1ccccc1`, the outcome was “inactive”.
In the case of `O=S1OCC2C(CO1)C1(Cl)C(Cl)=C(Cl)C2(Cl)C1(Cl)Cl` (stereo not given), the AC50 is reported as 82 µM (active).
With `CC(C)(C)C(O)C(Oc1ccc(Cl)cc1)n1cncn1` (stereo not given) the AC50 was 20.4 µM (active).
For `CC1(C)C(C=C(Cl)Cl)C1C(=O)OC(C#N)c1ccc(F)c(Oc2ccccc2)c1` (stereo not given), the outcome was “inactive”.
In the case of `CC(C)(C)C(O)/C(=C\c1ccc(Cl)cc1Cl)n1cncn1` (stereo not given), the AC50 is reported as 79.6 µM (active).

— PubChem BioAssay (EPA / NIEHS)
